Laboratory results as given in PubChem BioAssay.
The source made the active and inactive calls. Unless noted, the rule behind the calls is not given here.

Columns and labels:
[1] = tested on: Wnt5a (protein binding on small-molecule microarray); assay: small molecules binding Wnt5a protein – biophysical, small-molecule microarray, 635/667 nm fluorescence, primary screen (AID 1142); details: 635 nm fluorescence, higher = more signal;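 note: fluorescence read at 667 nm with signal to noise per printed feature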
[2] = ATP-based viability of Huh7 replicon cells – cell-based, CellTiter-Glo luminescence, basal, 48 h, cytotoxicity control for HCV replication inhibitor project, primary screen (AID 1143); details: higher = more signal, called active from +8 up or from −8 down;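 note: Huh7 hepatoma cells carrying a hepatitis C replication reporter with no stimulus; test concentration not given here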
[3] = Pseudomonas biofilm growth suppression – PAO1 strain, BacTiter-Glo luminescence, LB-PBS, primary screen (AID 1144); details: P. aeruginosa PAO1 biofilm, 12 h, higher = more signal
[4] = basal CRE-LacZ reporter activity in PC12 – cell-based, unstimulated, primary screen (AID 1145); details: no forskolin, luminescence, 4.5 h, higher = more signal, called active from +8 up or from −8 down
[5] = forskolin-driven CRE-LacZ activity in PC12 – cell-based, CRE-LacZ reporter, forskolin-stimulated, primary screen (AID 1146); details: luminescence, 4.5 h, higher = more signal, called active from +8 up or from −8 down;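 note: PC12 cells with 6xCRE LacZ reporter stimulated by forskolin 10 µM; beta-galactosidase reporter signal reflecting CREB driven transcription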
[6] = target: Streptavidin (Streptomyces avidinii) (UniProt P22629); assay: compounds binding control protein streptavidin – biophysical, small-molecule microarray, 635/667 nm fluorescence, artefact control for SMM compound annotation, primary screen (AID 1147); details: higher = more signal;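 note: signal reflects streptavidin binding to arrayed compounds as a control protein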
[7] = probe aInhba binding on compound microarray – biochemical, small-molecule microarray, 635/667 nm fluorescence, primary screen (AID 1148); details: higher = more signal;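 note: score merges 667nm spot fluorescence with signal-to-noise for antibody binding to printed compounds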
Torsin-1A (Homo sapiens) [8] = target: Torsin-1A (Homo sapiens) (UniProt O14656); assay: TOR1A wild-type binding on microarray – cell lysate, small-molecule microarray, lysate, 635/667 nm, primary screen (AID 1149); details: COS7 hTOR1A-WT lysate, 635 nm fluorescence, higher = more signal
Torsin-1A (Homo sapiens) [9] = target: Torsin-1A (Homo sapiens) (UniProt O14656); assay: torsin A mutant lysate binding on microarrays – cell lysate, small-molecule microarray, COS7 lysate, 635/667 nm fluorescence, primary screen (AID 1150); details: COS7 hTOR1A mutant lysate, 635 nm fluorescence, higher = more signal;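 note: score pools 667 nm emission and signal to noise measuring lysate protein binding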
[10] = tested on: Sonic hedgehog protein (Shh); assay: Sonic hedgehog microarray binding compounds – biochemical, small-molecule microarray, 635/667 nm fluorescence, primary screen (AID 1151); details: 635 nm fluorescence, higher = more signal;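 note: Shh protein binding to compounds spotted on small-molecule microarray slides; score combines spot fluorescence intensity with signal-to-noise across triplicate slides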
[11] = optical density shifts of acrAB sulA E. coli – strain DRC41, OD650, 48 h, E. coli filamentation inducer project, primary screen (AID 1152); details: higher = more signal, called active from +8 up or from −8 down;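 note: E. coli MC1000 strain DRC41 lacking acrAB efflux pump and sulA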
[12] = probe aLefty1 binding on compound microarray – biochemical, small-molecule microarray, 635/667 nm fluorescence, primary screen (AID 1153); details: higher = more signal;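 note: score merges spot fluorescence with signal-to-noise ratio from the scanned slide images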
[13] = plasmodial surface anion channel blockers, osmotic lysis – cell-based, P. falciparum Indochina, OD700, 1 h, primary screen (AID 1154); details: P. falciparum Indochina infected RBC osmotic lysis, higher = more signal, called active from +8 up or from −8 down
[14] = plasmodial surface anion channel blockers, osmotic lysis – cell-based, P. falciparum Indochina, OD700, 2 h, primary screen (AID 1155);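 note: lysis reports solute entry through the parasite surface anion channel PSAC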; details: P. falciparum Indochina infected erythrocytes, higher = more signal, called active from +8 up or from −8 down
[15] = changes in parasitized red cell lysis, either direction – P. falciparum Indochina, OD700, 3 h, PSAC antagonist project, primary screen (AID 1156); details: P. falciparum-infected erythrocytes, osmotic lysis, higher = more signal, called active from +8 up or from −8 down
[16] = plasmodial surface anion channel blockers, osmotic lysis – cell-based, P. falciparum Indochina, OD700, 18 h, primary screen (AID 1157); details: P. falciparum Indochina infected erythrocytes, osmotic lysis OD700, 18 h; higher = more signal, called active from +8 up or from −8 down
[17] = S6 kinase pathway phospho-S6 level changes – cell-based, A549, cytoblot, luminescence, serum-stimulated, primary screen (AID 1158); details: 5 h, higher = more signal;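 note: serum-stimulated A549 lung adenocarcinoma cells; signal is phosphorylated S6 detected by cytoblot immunostaining with HRP secondary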
[18] = target: NADPH oxidase 2 (Homo sapiens) (UniProt P04839); assay: compounds shifting NOX2 Amplex Red fluorescence – cell-based, HEK293-NOX2, PMA-stimulated, NOX inhibitor project, primary screen (AID 1159); details: 45 min, higher = more signal, called active from +8 up or from −8 down; note: test concentration not given here
[19] = target: NADPH oxidase 4 (Homo sapiens) (UniProt Q9NPH5); assay: compounds shifting NOX4 Amplex Red fluorescence – cell-based, HEK293-NOX4, tetracycline-induced, NOX inhibitor project, primary screen (AID 1160); details: HEK293-NOX4, Amplex Red H2O2 fluorescence, 45 min; higher = more signal, called active from +8 up or from −8 down
[20] = target: NADPH oxidase 5 (Homo sapiens) (UniProt Q96PH1); assay: compounds shifting NOX5 Amplex Red fluorescence – cell-based, HEK293-NOX5, NOX inhibitor project, primary screen (AID 1161); details: HEK293-NOX5, ionomycin, 45 min, higher = more signal
Chain of NADPH oxidase 5 (Homo sapiens) (Q96PH1 whole entry, looked up): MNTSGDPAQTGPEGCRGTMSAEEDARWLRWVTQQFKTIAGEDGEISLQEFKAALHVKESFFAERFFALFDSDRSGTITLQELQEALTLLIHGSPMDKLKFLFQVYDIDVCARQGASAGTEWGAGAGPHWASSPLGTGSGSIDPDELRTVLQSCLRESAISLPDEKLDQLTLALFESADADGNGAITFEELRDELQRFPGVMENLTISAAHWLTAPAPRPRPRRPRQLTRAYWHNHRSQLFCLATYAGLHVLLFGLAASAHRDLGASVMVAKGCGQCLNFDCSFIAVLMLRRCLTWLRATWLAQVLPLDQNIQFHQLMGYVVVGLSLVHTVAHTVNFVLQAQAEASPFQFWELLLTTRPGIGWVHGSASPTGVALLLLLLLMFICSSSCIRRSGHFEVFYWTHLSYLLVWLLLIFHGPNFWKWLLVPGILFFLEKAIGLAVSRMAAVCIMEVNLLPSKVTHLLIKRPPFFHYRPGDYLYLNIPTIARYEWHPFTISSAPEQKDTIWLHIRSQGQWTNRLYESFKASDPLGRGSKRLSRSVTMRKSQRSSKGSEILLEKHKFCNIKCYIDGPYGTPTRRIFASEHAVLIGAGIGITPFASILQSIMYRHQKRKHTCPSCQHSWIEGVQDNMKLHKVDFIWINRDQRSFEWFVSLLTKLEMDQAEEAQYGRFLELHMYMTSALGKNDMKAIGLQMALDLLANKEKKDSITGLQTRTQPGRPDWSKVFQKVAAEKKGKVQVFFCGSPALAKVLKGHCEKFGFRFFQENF

Chain of Torsin-1A (Homo sapiens) (O14656 whole entry, looked up): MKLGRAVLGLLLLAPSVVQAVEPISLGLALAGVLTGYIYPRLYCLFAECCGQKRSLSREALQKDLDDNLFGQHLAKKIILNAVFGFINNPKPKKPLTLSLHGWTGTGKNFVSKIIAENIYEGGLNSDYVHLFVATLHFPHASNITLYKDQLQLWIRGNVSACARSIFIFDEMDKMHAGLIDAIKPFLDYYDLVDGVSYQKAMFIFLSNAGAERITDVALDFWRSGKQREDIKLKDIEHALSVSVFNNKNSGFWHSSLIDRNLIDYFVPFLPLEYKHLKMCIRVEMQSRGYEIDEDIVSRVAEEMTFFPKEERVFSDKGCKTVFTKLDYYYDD
Chain of NADPH oxidase 4 (Homo sapiens) (Q9NPH5 whole entry, looked up): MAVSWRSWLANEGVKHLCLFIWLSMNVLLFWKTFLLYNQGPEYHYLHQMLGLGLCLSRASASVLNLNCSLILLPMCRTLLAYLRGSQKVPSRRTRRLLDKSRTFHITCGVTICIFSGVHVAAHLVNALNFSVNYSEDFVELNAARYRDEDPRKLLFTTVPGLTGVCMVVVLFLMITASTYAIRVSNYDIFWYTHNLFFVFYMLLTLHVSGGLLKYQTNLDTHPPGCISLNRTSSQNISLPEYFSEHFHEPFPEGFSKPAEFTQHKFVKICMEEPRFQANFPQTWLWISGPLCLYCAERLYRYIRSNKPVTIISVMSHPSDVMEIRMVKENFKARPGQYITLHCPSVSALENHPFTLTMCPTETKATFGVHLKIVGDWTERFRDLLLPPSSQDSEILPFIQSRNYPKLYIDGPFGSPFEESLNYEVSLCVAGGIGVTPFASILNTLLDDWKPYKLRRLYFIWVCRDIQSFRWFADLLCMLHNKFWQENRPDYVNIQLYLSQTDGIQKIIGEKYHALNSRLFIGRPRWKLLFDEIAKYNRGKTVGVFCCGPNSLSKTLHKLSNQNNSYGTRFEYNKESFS
Chain of Streptavidin (Streptomyces avidinii) (P22629 whole entry, looked up): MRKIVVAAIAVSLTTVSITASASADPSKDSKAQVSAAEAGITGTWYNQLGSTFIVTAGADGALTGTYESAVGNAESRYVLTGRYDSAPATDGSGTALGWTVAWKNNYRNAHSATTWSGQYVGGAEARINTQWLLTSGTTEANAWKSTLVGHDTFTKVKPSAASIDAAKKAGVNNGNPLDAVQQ
Chain of NADPH oxidase 2 (Homo sapiens) (P04839 whole entry, looked up): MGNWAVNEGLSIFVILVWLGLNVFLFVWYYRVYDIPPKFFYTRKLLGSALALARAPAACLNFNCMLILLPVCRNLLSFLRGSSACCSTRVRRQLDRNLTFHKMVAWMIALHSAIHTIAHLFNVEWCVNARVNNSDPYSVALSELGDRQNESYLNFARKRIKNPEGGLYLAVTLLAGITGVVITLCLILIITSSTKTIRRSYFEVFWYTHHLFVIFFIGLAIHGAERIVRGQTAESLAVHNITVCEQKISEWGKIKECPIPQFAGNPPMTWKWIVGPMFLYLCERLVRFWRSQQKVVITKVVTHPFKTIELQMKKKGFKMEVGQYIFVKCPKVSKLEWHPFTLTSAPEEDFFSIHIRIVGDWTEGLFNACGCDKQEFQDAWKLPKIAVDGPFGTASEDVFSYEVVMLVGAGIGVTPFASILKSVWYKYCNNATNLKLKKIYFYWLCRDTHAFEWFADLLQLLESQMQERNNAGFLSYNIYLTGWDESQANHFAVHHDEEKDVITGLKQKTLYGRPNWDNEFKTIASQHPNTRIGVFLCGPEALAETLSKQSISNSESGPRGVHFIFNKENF

SMILES: COC(=O)[C@]1(CO)N=C(c2ccc(OCCCO)cc2)O[C@@H]1c1ccccc1N=[N+]=[N-]
- composite z-score [1]: 0.421
- z-score [2]: 0.159 (inactive)
- z-score [3]: 0.393 (inactive)
- z-score [4]: -0.609 (inactive)
- z-score [5]: -0.736 (inactive)
- composite z-score [6]: -0.435
- composite z-score [7]: 0.0646
- composite z-score (Torsin-1A (Homo sapiens) [8]): 1.85
- composite z-score (Torsin-1A (Homo sapiens) [9]): 1.9
- composite z-score [10]: 2.05
- z-score [11]: 0.248 (inactive)
- composite z-score [12]: 0.191
- z-score [13]: 18.3 (active)
- z-score [14]: 2.32 (inactive)
- z-score [15]: 1.49 (inactive)
- z-score [16]: 0.742 (inactive)
- z-score [17]: -0.315
- z-score [18]: -0.502 (inactive)
- z-score [19]: 0.0857 (inactive)
- z-score [20]: -0.514

SMILES: CC(=O)C[C@H](O)[C@@H](NC(=O)OC(C)(C)C)C(C)C
- composite z-score [1]: -0.388
- z-score [2]: -2.64 (inactive)
- z-score [3]: -1.13 (inactive)
- z-score [4]: 0.288 (inactive)
- z-score [5]: 1.01 (inactive)
- composite z-score [6]: -0.3
- composite z-score [7]: -0.0963
- composite z-score (Torsin-1A (Homo sapiens) [8]): -1.05
- composite z-score (Torsin-1A (Homo sapiens) [9]): -0.657
- composite z-score [10]: 0.347
- z-score [11]: -0.593 (inactive)
- composite z-score [12]: -0.196
- z-score [13]: 0.427 (inactive)
- z-score [14]: -0.649 (inactive)
- z-score [15]: 1.48 (inactive)
- z-score [16]: -1.64 (inactive)
- z-score [17]: 1.63
- z-score [18]: 0.2 (inactive)
- z-score [19]: -0.658 (inactive)
- z-score [20]: -1.63

SMILES: CC(C)NC(=O)[C@@H]1c2ccccc2C(=O)N(CC23CC4CC(CC(C4)C2)C3)[C@H]1c1ccc(CO)cc1
- composite z-score [1]: 0.0678
- z-score [2]: -4.06 (inactive)
- z-score [3]: -2.1 (inactive)
- z-score [4]: -0.0259 (inactive)
- z-score [5]: -0.607 (inactive)
- composite z-score [6]: 0.969
- composite z-score [7]: 0.0569
- composite z-score (Torsin-1A (Homo sapiens) [8]): 0.508
- composite z-score (Torsin-1A (Homo sapiens) [9]): 0.561
- composite z-score [10]: 1.54
- z-score [11]: 1.47 (inactive)
- composite z-score [12]: 0.433
- z-score [13]: 1.63 (inactive)
- z-score [14]: -0.315 (inactive)
- z-score [15]: -0.143 (inactive)
- z-score [16]: -0.853 (inactive)
- z-score [17]: 1.31
- z-score [18]: 0.357 (inactive)
- z-score [19]: 0.318 (inactive)
- z-score [20]: -1.82

SMILES: C=C(/C(=C/C[C@@H](OC(=O)c1ccncc1)c1ccc(OCCO)cc1)c1cnc2ccccc2c1)C(C)C
- composite z-score [1]: 0.73
- z-score [2]: -8.41 (active)
- z-score [3]: -0.56 (inactive)
- z-score [4]: 6.47 (inactive)
- z-score [5]: -0.209 (inactive)
- composite z-score [6]: 0.283
- composite z-score [7]: 0.0108
- composite z-score (Torsin-1A (Homo sapiens) [8]): 1.55
- composite z-score (Torsin-1A (Homo sapiens) [9]): 0.815
- composite z-score [10]: 2.11
- z-score [11]: 1.13 (inactive)
- composite z-score [12]: -0.0199
- z-score [13]: 12.8 (active)
- z-score [14]: 4.25 (inactive)
- z-score [15]: -1.77 (inactive)
- z-score [16]: -0.0139 (inactive)
- z-score [17]: 0.13
- z-score [18]: -2.73 (inactive)
- z-score [19]: -0.648 (inactive)
- z-score [20]: -3.24

SMILES: CC(C)CON=C1C[C@@H](O)[C@@H](O)[C@@H]2[C@@H]3C(=O)N([C@@H](C)c4ccccc4)C(=O)[C@@H]3CC[C@H]12
- composite z-score [1]: 0.257
- z-score [2]: -0.544 (inactive)
- z-score [3]: 1.98 (inactive)
- z-score [4]: -0.383 (inactive)
- z-score [5]: -0.0095 (inactive)
- composite z-score [6]: 0.528
- composite z-score [7]: 0.168
- composite z-score (Torsin-1A (Homo sapiens) [8]): 0.466
- composite z-score (Torsin-1A (Homo sapiens) [9]): 0.477
- composite z-score [10]: 1.58
- z-score [11]: 0.525 (inactive)
- composite z-score [12]: -0.192
- z-score [13]: 3.27 (inactive)
- z-score [14]: 0.149 (inactive)
- z-score [15]: 1.43 (inactive)
- z-score [16]: 0.106 (inactive)
- z-score [17]: -0.414
- z-score [18]: -3.44 (inactive)
- z-score [19]: 1.18 (inactive)
- z-score [20]: 0.197

SMILES: CCN1C(=O)[C@H]2[C@H]3[C@H](O)[C@H](O)CC(=NOC[C@@H](C)[C@H](OCc4ccccc4)C(C)C)[C@@H]3CC[C@H]2C1=O
- composite z-score [1]: 0.0339
- z-score [2]: -0.994 (inactive)
- z-score [3]: 0.683 (inactive)
- z-score [4]: 0.513 (inactive)
- z-score [5]: 0.435 (inactive)
- composite z-score [6]: 0.251
- composite z-score [7]: -0.0458
- composite z-score (Torsin-1A (Homo sapiens) [8]): 0.221
- composite z-score (Torsin-1A (Homo sapiens) [9]): 1.05
- composite z-score [10]: 0.119
- z-score [11]: 0.618 (inactive)
- composite z-score [12]: -0.144
- z-score [13]: 0.551 (inactive)
- z-score [14]: 0.106 (inactive)
- z-score [15]: 0.061 (inactive)
- z-score [16]: 0.0723 (inactive)
- z-score [17]: -0.357
- z-score [18]: -0.136 (inactive)
- z-score [19]: 0.338 (inactive)
- z-score [20]: -0.287

SMILES: O=C1[C@H]2[C@H]3[C@H](O)[C@H](O)CC(=NOC[C@@H](O)COCc4ccco4)[C@H]3CC[C@H]2C(=O)N1Cc1ccc2c(c1)OCO2
- composite z-score [1]: 0.138
- z-score [2]: -0.012 (inactive)
- z-score [3]: 2.01 (inactive)
- z-score [4]: -0.657 (inactive)
- z-score [5]: 0.0952 (inactive)
- composite z-score [6]: -0.405
- composite z-score [7]: -0.162
- composite z-score (Torsin-1A (Homo sapiens) [8]): 3.53
- composite z-score (Torsin-1A (Homo sapiens) [9]): 3.17
- composite z-score [10]: 2.03
- z-score [11]: 0.198 (inactive)
- composite z-score [12]: -0.147
- z-score [13]: 8.99 (active)
- z-score [14]: 1.02 (inactive)
- z-score [15]: 0.107 (inactive)
- z-score [16]: 0.229 (inactive)
- z-score [17]: -0.552
- z-score [18]: -0.377 (inactive)
- z-score [19]: 0.718 (inactive)
- z-score [20]: 0.00627

SMILES: CO[C@H]1O[C@H](CO)[C@@H](OC(=O)Nc2ccc3c(c2)OCO3)[C@H](OC(=O)Nc2ccccc2-c2ccccc2)[C@@H]1OC(=O)Nc1ccccc1-c1ccccc1
- composite z-score [1]: 0.492
- z-score [2]: -3.03 (inactive)
- z-score [3]: -0.176 (inactive)
- z-score [4]: 0.54 (inactive)
- z-score [5]: -0.528 (inactive)
- composite z-score [6]: 1.08
- composite z-score [7]: 0.124
- composite z-score (Torsin-1A (Homo sapiens) [8]): 0.957
- composite z-score (Torsin-1A (Homo sapiens) [9]): 1.17
- composite z-score [10]: 0.672
- z-score [11]: 0.181 (inactive)
- composite z-score [12]: 0.298
- z-score [13]: 2.44 (inactive)
- z-score [14]: 1.7 (inactive)
- z-score [15]: 0.433 (inactive)
- z-score [16]: 1.14 (inactive)
- z-score [17]: -0.0879
- z-score [18]: 2.75 (inactive)
- z-score [19]: -0.0563 (inactive)
- z-score [20]: -0.303
